The source of these data is article PMC4336329 (PLoS ONE, 2015).

Among all 310,000 compounds or so, about 14,000 (4.5%) showed an effect of 50% or more. Effects have a minus sign here. The full list was thinned out, with strong results kept by preference.
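Also: peak tail current of the secondary pulse compared with the same well before compound.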

For the experiment, the target named is human ether-à-go-go-related gene (hERG) potassium channel (human, UniProt Q12809). In words: primary screen, population patch clamp on CHO cells stably expressing hERG; higher = less effect of the substance.
Chain of human ether-à-go-go-related gene (hERG) potassium channel (Q12809 whole entry, looked up): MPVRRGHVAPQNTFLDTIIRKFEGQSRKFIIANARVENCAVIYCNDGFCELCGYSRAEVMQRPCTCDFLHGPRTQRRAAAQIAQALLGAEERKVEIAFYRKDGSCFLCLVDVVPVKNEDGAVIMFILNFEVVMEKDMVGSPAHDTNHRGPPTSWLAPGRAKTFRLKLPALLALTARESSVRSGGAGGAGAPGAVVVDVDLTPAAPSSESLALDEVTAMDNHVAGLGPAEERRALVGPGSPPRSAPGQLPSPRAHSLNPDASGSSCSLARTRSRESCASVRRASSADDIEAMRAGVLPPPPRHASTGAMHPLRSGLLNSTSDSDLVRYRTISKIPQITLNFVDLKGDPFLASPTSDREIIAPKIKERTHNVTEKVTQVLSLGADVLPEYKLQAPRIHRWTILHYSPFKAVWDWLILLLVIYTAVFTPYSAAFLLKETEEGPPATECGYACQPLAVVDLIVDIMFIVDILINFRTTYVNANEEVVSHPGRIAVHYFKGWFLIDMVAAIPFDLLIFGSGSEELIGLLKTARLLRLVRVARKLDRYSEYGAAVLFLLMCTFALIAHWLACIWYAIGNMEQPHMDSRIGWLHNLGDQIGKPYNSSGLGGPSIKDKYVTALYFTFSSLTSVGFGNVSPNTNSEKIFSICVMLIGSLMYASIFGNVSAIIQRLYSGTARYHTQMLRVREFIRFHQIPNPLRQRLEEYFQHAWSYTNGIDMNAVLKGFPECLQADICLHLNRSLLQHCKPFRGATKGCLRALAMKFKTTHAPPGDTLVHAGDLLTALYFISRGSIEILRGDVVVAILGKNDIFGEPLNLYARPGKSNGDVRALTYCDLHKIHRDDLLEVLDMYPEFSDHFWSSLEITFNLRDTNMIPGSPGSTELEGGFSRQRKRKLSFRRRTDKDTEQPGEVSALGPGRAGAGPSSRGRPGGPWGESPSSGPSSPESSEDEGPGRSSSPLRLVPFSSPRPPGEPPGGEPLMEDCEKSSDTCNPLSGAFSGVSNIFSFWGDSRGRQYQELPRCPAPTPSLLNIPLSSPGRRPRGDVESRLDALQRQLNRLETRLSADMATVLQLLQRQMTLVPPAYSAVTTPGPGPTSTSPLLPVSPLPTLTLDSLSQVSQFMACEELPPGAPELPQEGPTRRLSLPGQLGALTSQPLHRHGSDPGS
With `COc1ccc2cc(C(=O)N3CCC(Cc4ccccc4)CC3)[nH]c2c1`, the “hERG current change (%, negative = inhibition) at 10uM” value is on record as 25.5%. The result for `CC1(C)Cc2ccccc2-c2nnc(SCC(=O)Nc3nc4ccccc4s3)n21` reads -74.4%; that for `Cc1ccc(NC(=O)N2CCN(C(=O)c3ccco3)CC2)cc1Cl`, -2.38%; that for `CCN(/C(N)=N/c1nc(C)cc(C)n1)c1ccccc1`, -6.01%. The result for `Cc1cccc(-n2cc(CN3CCN(C(=O)c4ncn[nH]4)CC3)c(-c3cccc(F)c3)n2)c1` reads -16.5%.

Regarding `CN(C)CC(O)COC(c1ccccc1)c1ccccc1` (stereo not shown), the “hERG current change (%, negative = inhibition) at 10uM” value is listed as -51.6%. For the molecule `O=C(O)CCCCCN1C(=O)C(O)=C(C(=O)/C=C/c2ccccc2)C1c1ccc2c(c1)OCO2` (stereo not shown), the “hERG current change (%, negative = inhibition) at 10uM” value is 1.89%.

Take `Cc1onc(-c2ccccc2)c1NC(=O)N(CCC#N)Cc1ccccc1`: the “hERG current change (%, negative = inhibition) at 10uM” value amounted to 3.65%. The figure for `CCCc1[nH]n(-c2nc3ccccc3s2)c(=O)c1C=NCC1CCCO1` (stereo not shown) is -65.5%; for `C=CCCCCc1nc2ccccc2c(=O)n1N` it is 6.28%. The result for `C=CCc1ccc(OCCCCN2CC(C)CC(C)C2)c(OC)c1.O=C(O)C(=O)O` (stereo not shown) reads -67%. The result for `CCOC(CC(=O)NNC(=O)c1c(-c2ccccc2Cl)noc1C)OCC` reads 17.7%. On to `O=C1CCC(=O)N1OCCCOc1ccccc1`, for which the “hERG current change (%, negative = inhibition) at 10uM” value is recorded as -2.09%. With `O=C(NCc1ccco1)c1ccc(OCC2CCCO2)cc1` (stereo not shown), the “hERG current change (%, negative = inhibition) at 10uM” value amounted to -23.2%. The figure for `CCOC(=O)C1=C(COC(=O)c2cccc(N(C)C)c2)NC(=O)NC1C` (stereo not shown) is 2.49%; for `CCCC(=O)Nc1c(-c2ccccc2)c(=O)c(C)nn1-c1ccccc1` it is 10.3%; for `CCN(Cc1ccncc1)Cc1ccc(Br)cc1.O=C(O)C(=O)O` it is -5.38%. The figure for `O=C(COc1ccccc1)N1CCN(S(=O)(=O)c2cccc([N+](=O)[O-])c2)CC1` is -47.3%; for `COc1ccc(NC(C)=[N+](C)CCNS(=O)(=O)c2ccc(Cl)cc2)cc1.[I-]` it is -70.2%; for `Cc1[nH]c2ccccc2c1/C=N/NC(=S)NC(C)C` it is 12.1%.

In the case of `NC(=O)C1CCN(C2=C(NS(=O)(=O)c3ccccc3)C(=O)c3ccccc3C2=O)CC1`, the “hERG current change (%, negative = inhibition) at 10uM” value was -13.9%.

Consider `COc1ccc(S(=O)(=O)N2CCCCCC2)cc1C(=O)NCc1ccc(C)cc1`, for which the “hERG current change (%, negative = inhibition) at 10uM” value is reported as -29.1%. On to `Cc1cc(C)c(N=C2SCC(=O)N2Cc2ccco2)c(C)c1`, for which the “hERG current change (%, negative = inhibition) at 10uM” value is -14%. Take `CCC(=O)N1CCN(c2ccc(NC(=S)NC(=O)c3cccc([N+](=O)[O-])c3)cc2)CC1`: the “hERG current change (%, negative = inhibition) at 10uM” value is reported as 2.13%. Consider `COc1ccc(C(=O)CCN2CCc3cc(OC)c(OC)cc3C2)cc1.Cl`, for which the “hERG current change (%, negative = inhibition) at 10uM” value is given as -69.1%. The figure for `Cc1cc(C)c2c(CN3CCN(C)CC3)cc(=O)oc2c1` is -73.3%. The result for `Clc1ccc(CN2CCC(c3ccccc3)CC2)cc1` reads -59.1%.

`CC(C)Cn1c(N)c(C(=O)COC(=O)c2ccc(Cl)cc2)c(=O)n(C)c1=O`: the “hERG current change (%, negative = inhibition) at 10uM” value is recorded as -37.4%. The figure for `CCCNc1c(NS(=O)(=O)c2ccc(C(C)(C)C)cc2)c(=O)oc2ccccc12` is 10.8%; for `CCc1ccc(CN(C)C(=O)CCc2nnc(CCc3ccccc3OC)o2)nc1` it is -1.47%; for `O=C(Cc1ccccc1)Nc1ccccc1N1CCN(c2ccccc2)CC1` it is 11.9%.

`COCCn1nnnc1C(c1cccs1)N1CCN(c2nc3ccccc3s2)CC1` (stereo not shown): the “hERG current change (%, negative = inhibition) at 10uM” value was -25.3%.

Regarding `CCOC(=O)C1(CC2CC2)CCN(Cc2ccc(O)c(Cl)c2)CC1`, the “hERG current change (%, negative = inhibition) at 10uM” value was -41.6%. Take `c1ccc(Oc2nnc(-c3cccs3)c3ccccc23)cc1`: the “hERG current change (%, negative = inhibition) at 10uM” value was -5.87%.

With `COc1ccc(C(=O)C[n+]2cccc(C)c2)cc1.[Br-]`, the “hERG current change (%, negative = inhibition) at 10uM” value is reported as 13%. On to `Brc1cccc(OCCN2CCc3ccccc3C2)c1.Cl`, for which the “hERG current change (%, negative = inhibition) at 10uM” value is -5.84%. The result for `O=C(Nc1ccn(-c2ccccc2)n1)c1ccc(Cl)cc1` reads -8.56%; that for `Cc1ccc(C(=O)NCC(=O)OCC(=O)c2c(N)n(C)c(=O)n(C)c2=O)s1`, 9.14%. Take `O=C(O)C(=O)O.Oc1ccccc1CN1CCN(C(O)(c2ccccc2)c2ccccc2)CC1`: the “hERG current change (%, negative = inhibition) at 10uM” value was -46%. For `CN1C(=O)OC(C)(C)C1=O`, the “hERG current change (%, negative = inhibition) at 10uM” value was -2.78%. On to `Cc1cc(-n2c(=O)c(C#N)cc3c(=O)n4cccc(C)c4nc32)no1`, for which the “hERG current change (%, negative = inhibition) at 10uM” value is -65.1%. The figure for `COc1ccc(CCN2C(=O)CC(NNc3ccc([N+](=O)[O-])cc3)C2=O)cc1OC` (stereo not shown) is -52.8%. The result for `O=C(CCNS(=O)(=O)c1ccc(Cl)cc1)OCC(=O)N1CCN(C(=O)c2ccco2)CC1` reads -47.4%. The figure for `Cc1ccc(C2CC(c3cccc(Br)c3)Nc3nnnn32)cc1` (stereo not shown) is -7.07%; for `Cn1nc(C(=O)NCc2cccc(Cl)c2)c2c1-c1ccccc1S(=O)(=O)C2` it is 9.4%; for `Cc1cccc(-c2nnc(SCC(=O)Nc3cc(C)on3)n2C)c1` it is 1.68%.

Take `Br.C1=C(c2ccco2)N2CCN=C2S1`: the “hERG current change (%, negative = inhibition) at 10uM” value is recorded as 1.91%. Consider `CC(=O)Nc1ccc(NC(=O)CSc2nnc(-c3cccs3)n2N)cc1`, for which the “hERG current change (%, negative = inhibition) at 10uM” value is listed as 1.15%. `Cc1ccc(NC(=O)CCSc2nnc3ccccn23)cc1`: the “hERG current change (%, negative = inhibition) at 10uM” value came out at 2.6%. With `Cc1c(CC(=O)O)c(=O)oc2cc(OCc3nn[nH]n3)ccc12`, the “hERG current change (%, negative = inhibition) at 10uM” value was -0.585%. Consider `Cc1nc2ccc([N+](=O)[O-])cc2c(=O)n1Cc1ccc([N+](=O)[O-])cc1`, for which the “hERG current change (%, negative = inhibition) at 10uM” value is -76.8%. The figure for `COc1ccc(-c2nn(CCC#N)cc2C(=O)Nc2cccc([N+](=O)[O-])c2)cc1OC` is -57.9%. For the molecule `Clc1ccc(CSc2nnc(-c3ccncc3)o2)cc1`, the “hERG current change (%, negative = inhibition) at 10uM” value is recorded as -11.5%.

As for `O=C(Nc1cccnc1)c1ccc(S(=O)(=O)N2CCCCCC2)cc1`, the “hERG current change (%, negative = inhibition) at 10uM” value was 5.14%. The figure for `CSc1ccccc1C(=O)C1CCCN(C(=O)c2cc(C(C)C)no2)C1` (stereo not shown) is -69.6%; for `CCN(CC)C(=O)c1ccc(CS(=O)(=O)c2ccc(OC)cc2)o1` it is -0.122%. As to `Cc1ccc(-c2onc(C)c2C)cc1S(=O)(=O)N1CCOc2ccccc21`, the “hERG current change (%, negative = inhibition) at 10uM” value was 9.26%. In the case of `Br.C=CCn1c(C)csc1=Nc1ccccc1C`, the “hERG current change (%, negative = inhibition) at 10uM” value is recorded as 4.02%. Take `Cc1cc(C)nc(NC(=O)c2ccc(C)c(C)c2)n1`: the “hERG current change (%, negative = inhibition) at 10uM” value was 18%.

Turning to `Cc1ccc(NC(=O)CN2CCCCCC2)cc1[N+](=O)[O-]`, the “hERG current change (%, negative = inhibition) at 10uM” value came to 23.1%.

As to `CCOC(=O)C1(Cc2ccc(OC)cc2)CCN(C(=O)c2sc(C)nc2C)CC1`, the “hERG current change (%, negative = inhibition) at 10uM” value was 1.86%. The result for `CCCCN(CCCC)CCCNC(=O)C1CC(c2ccc(C(F)(F)F)cc2)=NO1` (stereo not shown) reads -72.3%; that for `COc1ccc(NC(=S)NCc2ccc(F)cc2)c(OC)c1`, 1.54%. The result for `CCOC(=O)C1CCN(C(=O)CN2C(=O)c3ccccc3Sc3ncccc32)CC1` reads 6.06%.
